Measured values published in PubChem BioAssay (EPA / NIEHS).
The source made the active and inactive calls. The calls were made as follows: active = hit-call score of the fitted dose curve at least 0.9, where 1 is the maximum; inactive = score below 0.9.

How the values were obtained:
[1] = ATG_CRE_CIS: Attagene CIS-FACTORIAL HepG2 Assay for human cAMP Responsive Element (CRE) binding protein 3 (AID 2282926); details: HepG2 CRE cis-reporter, Attagene multiplexed mRNA; actives raise or lower the signal
In short: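 Human liver HepG2, transient MRTU transfection, 24 h compound exposure. Total RNA → oligo(dT) RT → PCR → 6-FAM primer extension → HpaI cut → CE. Activity called both directions vs DMSO.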

[2] = target: CCAAT/enhancer-binding protein beta (Homo sapiens) (UniProt P17676); assay: ATG_C_EBP_CIS: Attagene CIS-FACTORIAL HepG2 Assay for human CCAAT/Enhancer Binding Protein (C/EBP) beta (AID 2282927); details: HepG2 Attagene cis-factorial transcription factor reporter; actives raise or lower the signal
In short: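 Endogenous transcription factor activity in human liver HepG2 cells is inferred from induction of a CEBPB-linked reporter mRNA. Exposure lasts 24 h; activity is fitted in both directions relative to DMSO.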

[3] = ATG_CMV_CIS: Attagene CIS-FACTORIAL HepG2 Assay for human CMV (Internal Marker) (AID 2282928); details: HepG2 CMV promoter reporter, transcription factor profiling; actives raise or lower the signal;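 also: endpoint acts as a background internal control marker rather than a target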
In short: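 After transient transfection of HepG2 with reporter transcription units driven by cis-regulatory promoters, cells receive test chemical for 24 h. Labeled reporter amplicons, digested with HpaI, are sized and quantified by capillary electrophoresis against DMSO.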

[4] = ATG_DR4_LXR_CIS: Attagene CIS-FACTORIAL HepG2 Assay for human Liver X Receptor (LXR), DR4 submotif (AID 2282929); details: HepG2 Attagene DR4 cis-reporter, mRNA transcription; actives raise or lower the signal
In short: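 HepG2, transient MRTU transfection, cis-element (DR4) promoter; 24 h compound exposure; total RNA → oligo(dT) RT → PCR → 6-FAM primer extension → HpaI cut → CE. Gain/loss vs DMSO, bidirectional fit.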

[5] = target: Aryl hydrocarbon receptor (Homo sapiens) (UniProt P35869); assay: ATG_Ahr_CIS: Attagene CIS-FACTORIAL HepG2 Assay for human Aryl Hydrocarbon Receptor (Ahr) (AID 2282930); details: HepG2 AhR cis-factorial reporter transcription; actives raise or lower the signal
In short: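 Transient MRTU transfection of HepG2 → 24 h compound exposure → total RNA, oligo(dT) RT → PCR, 6-FAM extension, HpaI cut → CE fluorescence. DMSO = baseline; bidirectional curve fit.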

[6] = ATG_AP_1_CIS: Attagene CIS-FACTORIAL HepG2 Assay for human Activator Protein 1 (AP-1) (AID 2282931); details: HepG2 Attagene cis-factorial AP-1 reporter mRNA; actives raise or lower the signal
In short: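 Transient MRTU transfection of HepG2 → 24 h chemical treatment → RNA isolation, RT-PCR, 6-FAM labelling, HpaI digest → capillary electrophoresis. Fit: bidirectional, DMSO negative control.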

[7] = ATG_AP_2_CIS: Attagene CIS-FACTORIAL HepG2 Assay for human Activator Protein 2 (AP-2) (AID 2282932); details: HepG2 AP-2 cis-reporter, Attagene transcription factor profiling; actives raise or lower the signal
In short: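 HepG2, transient MRTU transfection, cis-regulated reporters; 24 h compound exposure; RNA isolated, RT-PCR, 6-FAM labelling, HpaI digest, CE fluorescence. DMSO = negative control/baseline, bidirectional fit.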

[8] = target: Retinoic acid receptor alpha (Homo sapiens) (UniProt P10276); assay: ATG_DR5_RAR_CIS: Attagene CIS-FACTORIAL HepG2 Assay for human Retinoic Acid Receptor Alpha (RARE), DR5 submotif (AID 2282934); details: HepG2 Attagene cis-factorial RARE DR5 reporter, mRNA; actives raise or lower the signal;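 as to AC50: reporter responds to endogenous RAR alpha beta and gamma in HepG2 not RARA alone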
In short: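 Transient MRTU transfection of HepG2; 24 h compound treatment; TriZol RNA, oligo(dT) RT, PCR, FAM labelling, capillary electrophoresis. Bidirectional fit vs DMSO. Endogenous TF activity at DR5 RARE.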

[9] = target: Transcription factor E2F1 (Homo sapiens) (UniProt Q01094); assay: ATG_E2F_CIS: Attagene CIS-FACTORIAL HepG2 Assay for human E2F Transcription Factor 1 (AID 2282935); details: HepG2 Attagene cis-reporter, E2F reporter RNA transcripts; actives raise or lower the signal
In short: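 Cis-element reporter mRNA induction in transiently transfected HepG2, 24 h exposure. Activity fitted in both directions relative to DMSO negative control.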

[10] = ATG_BRE_CIS: Attagene CIS-FACTORIAL HepG2 Assay for human Bone Morphogenetic Protein (BMP) Response Element (BRE) (AID 2282933); details: HepG2 BMP response element reporter, Attagene transcription factor profiling; actives raise or lower the signal
In short: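 Read-out: reporter mRNA induction quantified by RT-PCR and capillary electrophoresis after 24 h chemical exposure of transfected HepG2 cells. Endogenous factor activity on the BMP response element; gain or loss fitted against DMSO baseline.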

Measured: AC50

Aryl hydrocarbon receptor (Homo sapiens), sequence (P35869 whole entry, looked up): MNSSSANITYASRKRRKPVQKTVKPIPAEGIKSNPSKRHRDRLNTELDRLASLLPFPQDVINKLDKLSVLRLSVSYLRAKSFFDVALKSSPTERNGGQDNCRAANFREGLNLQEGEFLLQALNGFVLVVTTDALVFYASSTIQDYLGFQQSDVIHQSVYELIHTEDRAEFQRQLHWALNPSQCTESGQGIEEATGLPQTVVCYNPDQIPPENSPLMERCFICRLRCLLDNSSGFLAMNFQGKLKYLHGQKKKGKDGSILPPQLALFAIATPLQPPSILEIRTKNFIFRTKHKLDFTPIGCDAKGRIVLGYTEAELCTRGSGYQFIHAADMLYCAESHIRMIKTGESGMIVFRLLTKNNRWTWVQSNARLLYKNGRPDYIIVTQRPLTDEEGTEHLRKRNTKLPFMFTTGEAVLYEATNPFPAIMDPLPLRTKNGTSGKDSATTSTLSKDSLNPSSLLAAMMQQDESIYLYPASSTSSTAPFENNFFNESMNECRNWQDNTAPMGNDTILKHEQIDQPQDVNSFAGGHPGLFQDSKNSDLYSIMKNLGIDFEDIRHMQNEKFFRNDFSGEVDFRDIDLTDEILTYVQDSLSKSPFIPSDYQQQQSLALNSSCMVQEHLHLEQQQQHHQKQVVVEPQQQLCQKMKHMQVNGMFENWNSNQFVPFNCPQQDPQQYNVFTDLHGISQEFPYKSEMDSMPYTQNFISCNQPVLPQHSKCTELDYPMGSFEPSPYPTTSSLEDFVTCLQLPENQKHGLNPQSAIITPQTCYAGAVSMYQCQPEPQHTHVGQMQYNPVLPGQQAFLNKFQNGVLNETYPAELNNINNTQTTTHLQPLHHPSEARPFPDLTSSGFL
Retinoic acid receptor alpha (Homo sapiens), sequence (P10276 whole entry, looked up): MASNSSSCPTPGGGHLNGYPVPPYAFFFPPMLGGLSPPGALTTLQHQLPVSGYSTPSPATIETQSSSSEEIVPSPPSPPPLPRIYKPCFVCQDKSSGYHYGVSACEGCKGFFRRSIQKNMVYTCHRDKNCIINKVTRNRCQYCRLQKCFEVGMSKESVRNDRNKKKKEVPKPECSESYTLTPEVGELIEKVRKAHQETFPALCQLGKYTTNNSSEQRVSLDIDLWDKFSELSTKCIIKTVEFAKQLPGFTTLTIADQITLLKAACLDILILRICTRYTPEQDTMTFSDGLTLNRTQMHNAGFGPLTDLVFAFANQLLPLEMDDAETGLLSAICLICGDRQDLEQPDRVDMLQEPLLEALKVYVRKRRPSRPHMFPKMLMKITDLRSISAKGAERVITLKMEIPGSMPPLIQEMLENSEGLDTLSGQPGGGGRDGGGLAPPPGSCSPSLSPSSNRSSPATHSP
Transcription factor E2F1 (Homo sapiens), sequence (Q01094 whole entry, looked up): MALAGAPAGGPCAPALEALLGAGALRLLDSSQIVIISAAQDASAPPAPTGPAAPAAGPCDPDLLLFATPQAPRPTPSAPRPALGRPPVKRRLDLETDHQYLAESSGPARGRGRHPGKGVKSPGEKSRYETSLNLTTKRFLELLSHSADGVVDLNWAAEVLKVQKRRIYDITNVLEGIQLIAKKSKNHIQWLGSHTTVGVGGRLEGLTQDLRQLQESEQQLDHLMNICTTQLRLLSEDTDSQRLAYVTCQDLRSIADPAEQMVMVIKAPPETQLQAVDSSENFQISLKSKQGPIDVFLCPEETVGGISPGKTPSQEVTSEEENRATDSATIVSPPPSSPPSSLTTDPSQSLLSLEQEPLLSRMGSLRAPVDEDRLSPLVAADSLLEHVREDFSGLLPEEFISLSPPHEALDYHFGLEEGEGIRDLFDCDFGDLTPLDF
CCAAT/enhancer-binding protein beta (Homo sapiens), sequence (P17676 whole entry, looked up): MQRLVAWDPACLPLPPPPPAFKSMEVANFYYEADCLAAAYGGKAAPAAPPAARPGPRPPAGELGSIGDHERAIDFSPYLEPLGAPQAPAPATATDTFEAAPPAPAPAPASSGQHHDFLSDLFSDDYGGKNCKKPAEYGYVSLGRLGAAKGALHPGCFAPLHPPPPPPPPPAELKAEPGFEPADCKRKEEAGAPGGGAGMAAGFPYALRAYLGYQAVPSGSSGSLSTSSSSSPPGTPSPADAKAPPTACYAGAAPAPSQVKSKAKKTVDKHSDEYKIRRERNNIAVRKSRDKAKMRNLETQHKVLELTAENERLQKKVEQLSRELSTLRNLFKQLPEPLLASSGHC

CC(C)CCCCCCCCCCCCCCC(=O)O
active: [8] 54.2 µM
not listed: [10]
inactive: all other assays above

O=C1OC2(c3ccccc31)c1ccc(O)c(Br)c1Oc1c2ccc(O)c1Br
active: [5] 56.6 µM
not listed: [10]
inactive: all other assays above

C1CCOC1
not listed: [10]
inactive: all other assays above

CC(CN=Cc1ccccc1O)N=Cc1ccccc1O (stereo unspecified)
active: [3] 100 µM | [5] 68.7 µM | [6] 100 µM
not listed: [10]
inactive: all other assays above

CCOC(=O)c1ccc(N)cc1
not listed: [10]
inactive: all other assays above

O=CN1CCOCC1
not listed: [10]
inactive: all other assays above

CC(C)(C)OC(=O)c1ccc(O)cc1
active: [6] 70.1 µM
not listed: [10]
inactive: all other assays above

CCC(=O)O[C@@H]1C[C@H]2CC[C@]1(C)C2(C)C
not listed: [10]
inactive: all other assays above

OCCc1ccccc1
not listed: [8]
inactive: all other assays above

CC/C=C\CCOC(=O)CC
not listed: [8]
inactive: all other assays above

Cc1ccc(S(=O)(=O)Oc2ccc(N=Nc3ccc(-c4ccc(N=Nc5c(O)ccc6cc(S(=O)(=O)O)cc(S(=O)(=O)O)c56)c(C)c4)cc3C)cc2)cc1
active: [5] 30.1 µM
not listed: [10]
inactive: all other assays above

COS(=O)(=O)O
not listed: [8]
inactive: all other assays above

C=C(C)C(=O)OCC(CC)(COC(=O)C(=C)C)COC(=O)C(=C)C
not listed: [10]
inactive: all other assays above

Cc1cc(CCC(=O)OCCOCCOCCOC(=O)CCc2cc(C)c(O)c(C(C)(C)C)c2)cc(C(C)(C)C)c1O
not listed: [10]
inactive: all other assays above

Nc1ccc(NCCO)c([N+](=O)[O-])c1
active: [5] 7.19 µM
not listed: [8]
inactive: all other assays above

CCc1cc(C(C)(C)C)c(O)c(C(C)(C)C)c1
active: [3] 53.9 µM | [4] 23.2 µM | [6] 63.7 µM
not listed: [8]
inactive: all other assays above

CCCC[P+](CCCC)(CCCC)CCCC
not listed: [10]
inactive: all other assays above

CCN(CC)C(=O)N(CC)CC
not listed: [8]
inactive: all other assays above

CC1C2CC(CC2C2CCCC(O)C2)C1(C)C (stereo unspecified)
not listed: [8]
inactive: all other assays above

CCCCCC(C)=O
not listed: [8]
inactive: all other assays above

CCC1(c2ccccc2)C(=O)NCNC1=O
not listed: [10]
inactive: all other assays above

CC(C)C[C@H](NC(=O)OCC1c2ccccc2-c2ccccc21)C(=O)O
not listed: [10]
inactive: all other assays above

N[C@@H](Cc1cc(I)c(Oc2cc(I)c(O)c(I)c2)c(I)c1)C(=O)O
active: [5] 3.62 µM
not listed: [10]
inactive: all other assays above

O=C(O)CCCCCCCCC(=O)O
not listed: [10]
inactive: all other assays above

C=C(C)[C@H]1CC=C(C)C(=O)C1
not listed: [8]
inactive: all other assays above

CCCCC(CC)(CO)CO
not listed: [10]
inactive: all other assays above

CCCCCCCC/C=C\CCCCCCCC(=O)OCC
not listed: [8]
inactive: all other assays above

CCCC(=O)OC(C)(C)Cc1ccccc1
active: [5] 72.8 µM
not listed: [6]
inactive: all other assays above

CC1(C)COCN1
not listed: [6]
inactive: all other assays above

COC(C)(C)CCO
not listed: [6]
inactive: all other assays above

O=C(CC(=O)c1ccccc1)c1ccccc1
inactive: [4] | [7] | [10] | [9]
active: [1] 51.1 µM | [2] 70.4 µM | [3] 47.2 µM | [5] 25.9 µM | [8] 62.5 µM

CCCCN(CCCC)C(=O)N(CCCC)CCCC
active: [2] 44.5 µM | [4] 27.9 µM
not listed: [6]
inactive: all other assays above

CCCCCCOCCOCCO
not listed: [8] | [10]
inactive: all other assays above

CC[N+](C)(CC)CC
not listed: [10]
inactive: all other assays above

Cc1cccc(Nc2ccccc2)c1
active: [4] 67.5 µM
not listed: [6]
inactive: all other assays above

CC(C=O)Cc1ccc(C(C)(C)C)cc1 (stereo unspecified)
not listed: [6]
inactive: all other assays above

C=C(C)C(=O)OCCOCCOCCOCCOC(=O)C(=C)C
not listed: [6] | [8]
inactive: all other assays above
